HT1080 IDH1KD tx – qHTS for induction of synthetic lethality in tumor cells producing 2HG: qHTS for the HT-1080-IDH1KD cell line. HT-1080 IDH1 knockdown viability, ATP luminescence, 48 h. Potency, µM (series often up to 46.1 µM), without a hit: top-dose activity, negative = toxicity, hits mostly cytotoxic. hit rate 2% among 360,000. AID 686971, 2013;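 note: potency is the fitted concentration of half-maximal effect; 0% = DMSO wells and -100% = cell-free medium wells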
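HT-1080-IDH1KD cells (IDH1 knocked down), 750/well in RPMI with 5% FBS, treated with compound 48 h at 37 degrees C. Viability by CellTiter-Glo luminescence, normalised to DMSO and no-cell wells; concentration-response curves classed.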
IL1B secr inh – qHTS for Inhibitors of Inflammasome Signaling: IL-1-beta AlphaLISA Primary Screen; AID 743279, 2014; hit rate 4.7% among 360,000; THP-1 LPS/ATP IL-1B secretion, AlphaLISA, 16 h; active compounds read low; activity change, % at 57.5 µM; in the data active = activity change below about -50%; inconclusive = mostly about -30% to -49%
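Secreted IL-1B measured by AlphaLISA bead assay after 16 h compound exposure of THP-1 cells; compounds (final up to 57.5 uM) added 1 h before LPS (250 ng/mL) and ATP (1.25 mM) stimulation; lower signal means less secretion.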
HT1080NT lethal – qHTS for induction of synthetic lethality in tumor cells producing 2HG: qHTS for the HT-1080-NT fibrosarcoma cell line | HT-1080-NT fibrosarcoma viability, CellTiter-Glo ATP luminescence, 48 h | Potency, µM (titrated, usually from 46.1 µM), without a hit: at the top dose activity, negative = less viability, actives largely listed as cytotoxic | hit rate 1.6% among 360,000 | AID 686970, 2013;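 note: NT is the 2HG producing partner of a matched IDH1 knockdown line; potency is the fitted concentration of half-maximal effect; 0% = DMSO-treated cells and -100% = media-only wells without cells; nearly all actives have a fitted effect of over 55% in size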
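A 48-hour cytotoxicity screen used HT-1080-NT cells plated 2 hours before compound delivery. ATP-based CellTiter-Glo luminescence measured viability, normalized to DMSO and no-cell controls.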
uPA generation – qHTS for Inhibitors of Cell Surface uPA Generation; cell surface uPA generation assay, qHTS; Potency, µM (doses to about 38.3 µM), for the others: top-dose activity change, negative = inhibition, hits mostly inhibitors; hit rate 0.31% among 330,000; AID 540303, 2011; active = well fitted inhibition curve with a large enough effect; inconclusive = small, poorly fitted or top-dose-only effect; inactive = no such curve, though single readings can be large or run the other way; tested in mouse RAW 264.7 cells; note: potency is the fitted concentration of half-maximal effect; nearly all actives have a fitted effect of over 55% in size
DT40 TDP1 no CPT – qHTS for Inhibitors of human tyrosyl-DNA phosphodiesterase 1 (TDP1): qHTS in cells in absence of CPT; DT40 Tdp1-/- hTDP1 cells, no CPT, ATP luminescence, 48 h; AID 686978, 2013; Potency, µM (series often up to 46.2 µM), for inactives: at the top dose activity change, negative = growth inhibition, actives largely listed as inhibitors; hit rate 15% among 420,000; note: potency is the fitted concentration of half-maximal effect; nearly all actives have a fitted effect of over 55% in size
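Growth of hTDP1-complemented DT40 Tdp1-knockout cells is measured by ATP luminescence after at least 48 hr compound exposure at 37 °C, with DMSO substituting for the 20 nM CPT used in the parallel screen.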
DT40 TDP1 CPT – qHTS for Inhibitors of human tyrosyl-DNA phosphodiesterase 1 (TDP1): qHTS in cells in presence of CPT | chicken DT40 Tdp1-/-;hTDP1 cells + 20 nM CPT, ATP luminescence, 48 h | Potency, µM (top dose mostly 46.2 µM), without a hit: at the highest dose activity change, negative = growth inhibition, actives largely listed as inhibitors | hit rate 12% among 420,000 | AID 686979, 2013; note: potency is the fitted concentration of half-maximal effect; nearly all actives have a fitted effect of over 55% in size
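Chicken DT40 Tdp1-/- cells complemented with human TDP1, 400 cells/well, exposed to compounds plus 20 nM camptothecin for at least 48 h at 37 C; viability read as ATP content by CellTiter-Glo luminescence.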
* = called active by the depositor; ? = inconclusive; . = no result shown; [ ] = another dose, or the depositor's remark. Compounds with a hit are over-represented: about 19% of the library has one in this group of screens. Unless noted, calls come from the whole dose curve; as a rule, active = well fitted curve in the direction sought with a large enough effect; inconclusive = small, poorly fitted or top-dose-only effect, or another doubt; inactive = no such curve, though single readings can be large; an effect the other way counts as inactive or inconclusive. Unless noted, % is set by controls: 0 for no effect and ±100 for the full control effect.

SMILES	HT1080 IDH1KD tx	IL1B secr inh	HT1080NT lethal	uPA generation	DT40 TDP1 no CPT	DT40 TDP1 CPT
Cn1nc(C(=O)OCC(=O)NCc2ccc(Cl)cc2Cl)c2ccccc2c1=O	-13%	27	-1%	.	-18%	-9%
COc1cc(NC(=O)c2cccs2)c(OC)cc1NC(=O)Nc1ccc(F)cc1	?	-15	6%	-2%	23µM*	?
C=CCn1c(SCC(=O)Nc2cccc(S(N)(=O)=O)c2)nc2sc(C)c(C)c2c1=O	?	-61*	-8%	3%	?	?
Cc1cc(C(O)c2ncc(-c3cccc(F)c3)[nH]2)ccc1F (configuration not stated)	0%	2	?	.	-25%	-7%
COc1cccc(Cn2c(=O)n(Cc3ccco3)c(=O)c3oc4ccccc4c32)c1	.	.	.	.	23µM*	?
O=C(NC(=S)NNC(=O)c1cnccn1)c1ccc(Cl)cc1	?	20	-18%	1%	?	8.2µM*
COc1ccc(NC(=O)CCS(=O)(=O)c2nc(-c3cccs3)cc(C(F)(F)F)n2)cc1	.	.	.	.	5.2µM*	4.6µM*
c1ccc(-c2nn3c(C4CCCCC4)nnc3s2)nc1	0%	-15	21%	-2%	-5%	-16%
CC(C)c1ccc(CN2CCC2(C)C(=O)Nc2cnc3ccccc3c2)cc1 (configuration not stated)	?	-1	?	.	26µM*	18µM*
O=C(NCc1cccnc1)c1ccc(COc2ccccc2Cl)cc1	0%	3	-14%	2%	13µM*	?
CCc1cccc(C)c1NC(=O)Cn1c(=O)cc(C)c2c(C)nn(-c3cccc(F)c3)c21	.	.	.	.	-3%	-25%
Clc1cccc(Cl)c1/C=N/Nc1c(Cl)cncc1Cl	5.2µM*	-82*	2.3µM*	-15%	3.3µM*	2.1µM*
N#Cc1ccccc1COc1cccc2c1CCCC2O (configuration not stated)	-12%	-16	5%	0%	15µM*	?
CC(C)[C@H](N)C(=O)NC[C@H]1O[C@@H](n2cnc3c(N)ncnc32)[C@H](O)[C@@H]1O	7%	1	8%	-4%	-9%	-8%
CCc1ccc(NC(=O)c2sc3nc(C)c(C(=O)Nc4ccc(C)cc4C)c(-c4ccco4)c3c2N)cc1	.	.	.	.	-15%	0%
CCOC(=O)c1cccc(Nc2ncnc3ccccc23)c1	2%[9.24 µM]	-10	-12%	-9%	13µM*	?
CCOC(=O)c1c(C)[nH]c(C(=O)CN(C)CC(=O)Nc2ccccc2Cl)c1C	-9%	14	-7%	1%	21µM*	?
CC(=O)C1C(c2cccc(F)c2)c2c(n[nH]c2C)CC1(C)O (configuration not stated)	-1%	12	12%	4%	-16%	-9%
C=CCn1c(SCC(=O)N2CCc3ccccc3C2)nc2ccccc2c1=O	-12%	13	0%	2%	18µM*	?
Cc1ccc(CCNC(=O)c2sc3ncccc3c2-n2c(C)ccc2C)cc1	.	.	.	.	6.5µM*	12µM*
COc1cccc(S(=O)(=O)N(C)C[C@@H]2Oc3cc(C#CCN(C)C)ccc3S(=O)(=O)N([C@H](C)CO)C[C@@H]2C)c1	-7%	-25	-1%	.	?	-18%
CCOC(=O)c1ccc(NC(=O)c2cc3ccccc3o2)cc1	-17%	?	-23%	3%	?	?
O=[N+]([O-])c1cc(-c2csc(NCCc3nc4cc(C(F)(F)F)ccc4n3CCCO)n2)ccc1Cl	2%	-1	3%	9%	?	?
CCN1CCN(c2nnc(-n3cccc3C(=O)NCc3ccccc3OC)s2)CC1	.	.	.	.	?	16µM*
COCCN(C(=O)COC(=O)c1ccc(Br)o1)c1c(N)n(Cc2ccccc2)c(=O)[nH]c1=O	-12%	-3	-1%	.	-17%	5%
SMILES	HT1080 IDH1KD tx	IL1B secr inh	HT1080NT lethal	uPA generation	DT40 TDP1 no CPT	DT40 TDP1 CPT
COc1ccc(NC(=O)c2sc3nc4c(cc3c2N)CN(Cc2ccccc2)CC4)cc1	.	.	.	.	2%	3%
CCCOC(=O)c1cccc(Nc2nc(-c3cccnc3)nc3ccccc23)c1	?	-98*	26µM*	-13%	3.3µM*	9.2µM*
c1coc(CSc2ncnc3c2oc2ccccc23)c1	-12%	4	-8%	1%	8.2µM*	11%
O=C(CCNC(=O)Cn1cnc2ccccc2c1=O)NCCC1=CCCCC1	-20%	22	2%	11%	-4%	?
COc1ccc(C(=O)c2c(C)oc3ccc(O)c(CN4CCOCC4)c23)cc1	-14%	1	-8%	1%	18µM*	?
CCOC(=O)c1ccc(NC(=O)c2nc[nH]c2C(=O)NCCCNC(=O)c2[nH]cnc2C(=O)Nc2ccc(C(=O)OCC)cc2)cc1	17%	9	13%	-8%	-11%	0%
O=C(O)c1ccc(N2C(=O)/C(=C\c3ccccc3)N=C2c2ccccc2)cc1	29%	-73*	26%	1%	-27%	11%
C=CC[C@@H](CC(=O)N[C@H](CO)Cc1ccccc1)C(=O)N[C@H](COC(=O)[C@@H](CC=C)Cc1ccc(F)cc1)Cc1ccccc1	-1%	-2	5%	-15%	15µM*	23µM*
Cc1ccccc1-c1nn2c(=O)cc(CN3CCN(S(=O)(=O)c4ccc(Cl)cc4)CC3)nc2s1	.	.	.	.	?	-29%
O=C(Nc1cccnc1)c1ccc2ccccc2c1O	0%	-2	-2%	-4%	13µM*	-18%
Cc1csc(-c2ccc3cc(Cl)cc(Cl)c3n2)n1	16%	44	7%	.	-29%	2%
COc1ccc(/C=C/C(=O)OCC(=O)NCc2ccccc2)cc1OC	?	0	-2%[9.24 µM]	?	16µM*	21µM*
COc1ccc(CCNC(=O)c2ccc3c(c2)CCN3S(=O)(=O)c2ccc(C)cc2)cc1	.	.	.	.	10µM*	?
CCOc1ccc(C2CC(=O)c3c([nH]c(C(=O)OC4CCC(C)CC4)c3C)C2)cc1 (configuration not stated)	.	.	.	.	-9%	-10%
COc1ccccc1C(=O)NCCC(=O)NCc1ccncc1	3%	-26	6%	3%	-7%	-24%
O=C(NC(=S)NC1CC1)c1cccnc1	4%	10	3%	-1%	-1%	-1%
CN(C(=O)CN1C(=O)/C(=C/c2ccccc2F)SC1=S)C1CCS(=O)(=O)C1 (configuration not stated)	10%	-1	-3%	-1%	?	18µM*

Source: PubChem BioAssay
